# High-throughput results as filed in PubChem BioAssay.
# Sampled rows, rich in hits. Any-hit rate of the full collection: about 12%.
# Cl transport mod: KCC2 (human) Cl- transport modulation; Q9H2X9; KCC2 cells, thallium flux FluoZin-2 fluorescence; B-score of Tl+ flux slope (higher = more flux/activation; lower = inhibition) at 10 µM; 2.2% of 190,000 active; AID 1456;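 active = thallium flux slope and its plate-corrected score both differing from the plate sample mean at a set confidence after two filtering rounds, in either direction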;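 note: slope of fluorescence scaled to starting intensity during 10 to 20 s after thallium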
# Target sequence (Q9H2X9 whole entry, looked up): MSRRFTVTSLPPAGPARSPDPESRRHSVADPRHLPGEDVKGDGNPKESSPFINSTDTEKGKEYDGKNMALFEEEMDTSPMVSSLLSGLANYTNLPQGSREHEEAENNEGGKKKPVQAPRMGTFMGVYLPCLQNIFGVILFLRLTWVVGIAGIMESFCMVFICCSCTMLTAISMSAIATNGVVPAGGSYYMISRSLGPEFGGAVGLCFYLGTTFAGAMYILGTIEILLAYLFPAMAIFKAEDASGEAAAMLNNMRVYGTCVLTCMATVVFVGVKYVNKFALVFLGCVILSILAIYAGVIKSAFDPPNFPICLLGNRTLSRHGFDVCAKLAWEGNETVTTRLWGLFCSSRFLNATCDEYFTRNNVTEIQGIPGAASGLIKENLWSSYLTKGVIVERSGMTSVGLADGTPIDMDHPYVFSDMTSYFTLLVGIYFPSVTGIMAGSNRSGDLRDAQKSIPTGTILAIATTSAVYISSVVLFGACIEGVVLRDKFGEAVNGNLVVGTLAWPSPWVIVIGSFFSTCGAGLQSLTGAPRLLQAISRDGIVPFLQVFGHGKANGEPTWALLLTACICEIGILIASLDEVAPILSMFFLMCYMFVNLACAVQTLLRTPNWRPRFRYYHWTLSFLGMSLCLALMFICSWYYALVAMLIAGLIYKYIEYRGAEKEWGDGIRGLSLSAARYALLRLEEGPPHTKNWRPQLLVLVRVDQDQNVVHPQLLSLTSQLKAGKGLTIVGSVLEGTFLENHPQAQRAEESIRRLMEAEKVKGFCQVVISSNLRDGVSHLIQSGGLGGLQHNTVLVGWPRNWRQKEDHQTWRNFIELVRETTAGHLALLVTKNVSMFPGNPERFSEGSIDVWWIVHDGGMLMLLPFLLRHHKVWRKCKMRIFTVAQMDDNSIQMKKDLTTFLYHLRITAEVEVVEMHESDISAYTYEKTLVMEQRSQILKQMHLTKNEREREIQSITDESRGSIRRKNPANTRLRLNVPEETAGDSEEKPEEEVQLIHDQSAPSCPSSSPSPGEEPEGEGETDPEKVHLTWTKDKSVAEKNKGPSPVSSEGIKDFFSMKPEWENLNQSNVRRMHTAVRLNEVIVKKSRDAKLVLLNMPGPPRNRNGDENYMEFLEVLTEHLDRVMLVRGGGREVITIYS
# m-calpain inh: calpain II (pig) inhibition; purified calpain II, fluorogenic peptide substrate, 30 min; inhibition, % at 16 µM; 0.37% of 220,000 active; AID 1236;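 active = inhibition above about 50%, limit read from the data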
# Lmaj promast: Leishmania major promastigote growth inhibition | inhibition, % at 10 µM | Leishmania major promastigotes, resazurin fluorescence viability | AID 1063 | 9% of 200,000 active; in the data active = inhibition above about 50%;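 note: promastigotes grown with compound for 44 hours at 28 °C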
# WT yeast gro inh: growth inhibition of WT yeast, mitochondrial fusion screen | inhibition, % at 10 µM | mitochondrial fusion phenotypic screen, WT strain | 2.1% of 190,000 active; in the data active = inhibition above about 58%; tested in S. cerevisiae
# ROMK primary: modulates human ROMK potassium channel activity; P48048; Tet-inducible ROMK, thallium flux fluorescence; actives lie on both sides; B-score at 10 µM; 2% of 130,000 active;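 active = signal ratio slope over the read window, or its plate-corrected B-score, at least 3 SD from the plate mean, either direction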;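 note: B-score of the F/F0 ratio slope over 7 to 12 s after thallium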
# Starred values were filed as active, the others as inactive; . = no result given.
SMILES,Cl transport mod,m-calpain inh,Lmaj promast,WT yeast gro inh,ROMK primary
O=S(=O)(NCc1ccccc1)c1ccc(Br)c2nsnc12,-0.72,-2,.,.,0.3
CC1=C(C#N)C(NC(=O)c2ccc(C)cc2)(C(F)(F)F)C(=O)N1 (configuration not stated),.,-5,-3,77*,.
CC(=O)Nc1cn(-c2ccccc2)nc1-c1ccccc1,0.47,-17,10,-8,0.91
CC1(C)C2CC=C(/C=N/NC(=O)c3ccccc3Br)C1C2 (configuration not stated),0.33,-4,100*,-4,-0.26
COc1ccc(OC)c(/C=N/NC(=O)c2ccc(=O)[nH]n2)c1,.,9,.,.,.
O=[N+]([O-])c1cc(CN2CCN(c3ccccc3)CC2)c(O)c2ncccc12,0.62,-2,100*,63,1.4
CNC(=O)NC(=O)C(C)OC(=O)c1ccc(Cl)c(S(=O)(=O)Nc2ccc(F)cc2)c1 (configuration not stated),.,-7,.,.,.
COc1ccc(Br)cc1C(=O)Nc1ccc(C(=O)NCC(C)C)cc1,0,-26,-1,-1,0.34
Cn1cccc1/C=N/n1c(-c2ccc(Cl)cc2)n[nH]c1=S,.,18,0,10,.
CCOC(=O)c1cccc(NC(=O)c2ccc(N(C)C)cc2)c1,-0.56,-2,44,-6,-0.064
CCC(=O)Nc1ccc(-n2nnnc2SCC(=O)NNC(=O)c2ccco2)cc1,0.47,-8,.,.,.
O/N=C/c1ccc(-c2cc(Cl)ccc2Cl)o1,-1.7,4,67*,-10,.
Cc1cc2cc3c(cc2nc1SCC(=O)OC(C)C)OCCO3,-0.18,6,-3,-8,0.021
Cc1cc(-c2n[nH]c(=S)n2/N=C/c2cc([N+](=O)[O-])ccc2Cl)n[nH]1,-0.46,20,84*,0,.
S=c1[nH]cnc2scc(-c3ccccc3)c12,62*,27,99*,31,6.1*
OC(COc1ccc2ccccc2c1Br)Cn1ccnc1 (configuration not stated),-0.82,0,98*,71*,.
O=[N+]([O-])c1ccc(Cl)cc1Sc1ccccn1,-1.3,-4,-4,4,-0.098
CN(C)CCN=Cc1c(O)n(Cc2ccccc2)c(=O)c2ccccc12,0.5,-44,18,2,-0.82
O=C1C=C(Nc2ccc(O)cc2)C(=O)c2ccccc21,-1,58*,.,.,.
Cc1cccc(N2CCN(C(=O)c3cc4c(C)nc5ccccc5c4o3)CC2)c1C,.,.,.,67*,.
CCCCCC(=O)Nc1nc(C)c(-c2csc(Nc3cc(OC)ccc3OC)n2)s1,1,0,51*,-19,.
CCC(C)n1c(=O)c(C(=O)Nc2ccccc2S(N)(=O)=O)c(O)c2ccccc21 (configuration not stated),-1.5,-259,-8,65*,.
COc1ccc(-n2cc(CNCc3cccnc3)c(-c3cccc(F)c3)n2)cc1,-0.0079,-1,48,36,-3.2
CC(=O)c1cccc(CN2CCCC(C(=O)c3ccc4c(c3)OCO4)C2)c1 (configuration not stated),0.6,-6,100*,19,-0.24
CCOC(=O)C1=C(O)c2ccccc2C(=O)/C1=C\c1ccc(CC)cc1,.,18,-5,9,.
SMILES,Cl transport mod,m-calpain inh,Lmaj promast,WT yeast gro inh,ROMK primary
CC(=O)c1ccc(OCC(O)CN2C(C)CCCC2C)cc1 (configuration not stated),.,2,72*,14,.
O=C(NCc1cccs1)Nc1cccc(Cl)c1,-0.42,.,7,.,-0.24
O=C(CN1CCc2ccccc2C1)Nc1ccccc1N1CCCCCC1,-0.4,33,31,61*,.
Cc1ccc(N(CC(=O)NCc2ccc(F)cc2)S(=O)(=O)c2cccs2)cc1,.,-11,91*,12,0.013
O=C1C=C(NCc2ccc(Cl)cc2)CCC1,0.048,32,-4,27,.
O=C(CNC(=O)c1ccc(S(=O)(=O)N2CCCC2)cc1)N/N=C/c1ccc(Cl)cc1,-0.25,22,91*,-8,0.34
Cc1nc(NC(=O)CSc2nnc(N)s2)c(Cl)cc1Cl,0.32,-10,-3,-9,0.58
CCc1cc2cc3c(cc2nc1SCC(=O)Nc1nnc(C)s1)OCCO3,.,7,-4,11,.
CCN(c1cccc(C(F)(F)F)c1)S(=O)(=O)c1ccc2c(c1)CCN2C(C)=O,.,-21,60*,-13,2.3
O=C(Oc1cccc2cccnc12)c1cccc(N2C(=O)C3C4CCC(C4)C3C2=O)c1 (configuration not stated),0.11,25,97*,0,0.56
Cc1ccc(-n2ncc3c(=O)n(CC(=O)N4CCCc5ccccc54)cnc32)cc1C,-3.4*,37,5,10,.
O=C(Nc1cnn(Cc2ccc(F)cc2)c1)c1cc(-c2ccco2)on1,-0.11,-83,69*,36,-0.87
O=C(CN(C(=O)Cn1nnc(-c2cccs2)n1)c1ccc2c(c1)OCCO2)NCc1ccccc1,-3.1,14,95*,1,.
CCOc1ccccc1C1CC(=O)NC(SCC(=O)Nc2nccs2)=C1C#N (configuration not stated),0.15,-20,7,-9,-0.038
